In PubChem BioAssay (EPA / NIEHS) one finds AC50 and outcome data, which are given here for 40 compounds.

Values joined by “and” are separate entries in the source; they are usually repeats but may differ in a detail not shown here. Equal values may be shown once. Active and inactive are the calls of the source. Rule for the calls: active = hit-call score of the fitted dose curve at least 0.9, where 1 is the maximum; inactive = score below 0.9.

This experiment in a line: BSK_3C_VCAM1: BioMAP Diversity Plus: 3C Assay for Vascular cell adhesion molecule 1 (VCAM1) Biomarker Activity (AID 2282999). The following applies: BioMAP 3C HUVEC, VCAM1 ELISA, cytokine-stimulated; actives raise or lower the signal. How it is done: BSK_3C is a cell-based, multiplexed-readout assay that uses umbilical vein endothelium, a human vascular primary cell, with measurements taken at 24 hours after chemical dosing in a 96-well plate.BSK_3C_VCAM1 is an assay component measured in the BSK_3C assay. It measures VCAM-1 antibody related to regulation of gene expression using ELISA technology.Data from the assay component BSK_3C_VCAM1 was analyzed into 1 assay endpoint. This assay endpoint, BSK_3C_VCAM1, was analyzed with bidirectional fitting relative to DMSO as the negative control and baseline of activity. Using a type of binding reporter, gain or loss-of-signal activity can be used to understand changes in the signaling as they relate to the gene VCAM1. Furthermore, this assay endpoint can be referred to as a primary readout, because this assay has produced multiple assay endpoints where this one serves a signaling function. To generalize the intended target to other relatable targets, this assay endpoint is annotated to the cell adhesion molecules intended target family, where the subfamily is Immunoglobulin CAM.
The levels of cell surface (or secreted, indicated by the prefix "s") biomarker endpoints were measured by ELISA. Overt cytotoxicity to cells in confluent adherent cultures (all systems other than the BT system) was assessed by measuring total protein levels using sulforhodamine B (SRB) staining in parallel cultures at the time of biomarker measurements, indicated as SRB endpoints. For proliferation assays for adherent cell types, individual cell types are cultured at sub-confluence and relative cell numbers quantified by SRB staining at time points optimized for each system (48 h: 3C and CASM3C systems; 72 h: BT and HDF3CGF systems; 96 h: SAg system). SRB was performed by staining cells with 0.1% SRB after fixation with 10% TCA and reading wells at 560 nm.Viability and proliferation of PBMC (T cells) was quantified by Alamar Blue reduction for the SAg and BT systems. For PBMC viability (referred to as PBMC Cytotoxicity within the assay endpoint names), cells were plated (75,000/well in a 96-well plate) and then chemical samples added for 1 h before addition of activators, SEB and TSST-1 (20 ng/mL final concentration each). Cells were incubated for 90 h. Then, Alamar Blue (20 uL/well) (Invitrogen, Cat DAL1100) was added for 6 h, and the plates were read with a fluorescence microplate reader at 546/580 nm (excitation/emission). For PBMC proliferation, cells were plated and activated as above but incubated for only 16 h prior to addition of Alamar Blue. Plates were read after 6 h.
In the case of `C=COC(=O)C(C)(C)CCCCCC`, the AC50 (usually the concentration giving half of the maximal activity seen) is 34.4 µM (active).

Consider `OCC(F)(F)C(F)(F)C(F)(F)C(F)(F)C(F)(F)C(F)(F)C(F)(F)C(F)(F)C(F)(F)C(F)(F)C(F)(F)F`, for which the outcome was inactive.

Regarding `CC1=NN(c2ccccc2)C(=O)C1`, the outcome was inactive.

On to `CCCCc1oc2ccccc2c1C(=O)c1cc(I)c(OCCN(CC)CC)c(I)c1`, for which the AC50 is 22.6 µM (active).

Consider `O=C(CC(=O)C(F)(F)C(F)(F)C(F)(F)F)c1cccs1`, for which the AC50 is 45.3 µM (active) and 48.7 µM (active).

Regarding `C[C@]12CC[C@@H]3c4ccc(O)cc4CC[C@H]3[C@@H]1C[C@@H](O)[C@@H]2O`, the result was inactive.

Consider `O=C1c2ccc(O)c(O)c2C(=O)c2c(O)ccc(O)c21`, for which the outcome was inactive.

On to `O=P(O)(O)CCC(F)(F)C(F)(F)C(F)(F)C(F)(F)C(F)(F)C(F)(F)C(F)(F)C(F)(F)F`, for which the result was inactive.

Regarding `O=C(c1ccccc1)c1ccccc1`, the result was inactive.

For the compound `CCC(C)c1ccccc1O` (stereo not given), the result was inactive.

Consider `CN(Cc1cnc2nc(N)nc(N)c2n1)c1ccc(C(=O)N[C@@H](CCC(=O)O)C(=O)O)cc1`, for which the outcome was inactive.

For `NC(=NCCCCCCN=C(N)/N=C(\N)Nc1ccc(Cl)cc1)/N=C(\N)Nc1ccc(Cl)cc1`, the AC50 was 7.92 µM (active).

For the compound `O=C1NS(=O)(=O)c2ccccc21`, the result was inactive.

In the case of `COCN(COC)c1nc(N(COC)COC)nc(N(COC)COC)n1`, the outcome was inactive.

On to `CC(C)(C)c1ccc(O)c(O)c1`, for which the AC50 was 20 µM (active).

In the case of `CCCCCCCCCCCCCCCCCC[N+](C)(C)Cc1ccccc1`, the half-maximal activity concentration (AC50) is 1.91 µM (active).

As for `CCOC(=O)CN[C@@H](C(=O)N1CC[C@H]1C(=O)NCc1ccc(/C(N)=N/O)cc1)C1CCCCC1`, the result was inactive.

On to `CCCCCCCCCCCCCCC`, for which the outcome was inactive.

Consider `O=C(CCCN1CCC(O)(c2ccc(Cl)cc2)CC1)c1ccc(F)cc1`, for which the outcome was inactive.

For the compound `Cc1cccc2c1ccc1ccccc12`, the outcome was inactive.

Take `CCCCCCCCCCCC`: the result was inactive.

With `C=CC(=C)CC/C=C(\C)CCC=C(C)C`, the outcome was inactive.

Consider `CCCCC(CC)C(=O)OCCOCCOCCOCCOC(=O)C(CC)CCCC` (stereo not given), for which the result was inactive.

Consider `Oc1c(Cl)cc(Cl)cc1Sc1cc(Cl)cc(Cl)c1O`, for which the AC50 is 31.3 µM (active) and 28.6 µM (active).

On to `CC[N+](CC)(CC)Cc1ccccc1`, for which the outcome was inactive.

In the case of `Cc1[nH]nc2c1N=C(c1ccccc1Cl)c1cc([N+](=O)[O-])ccc1N2`, the AC50 is 3.03 µM (active).

Consider `Oc1cc2ccccc2cc1O`, for which the result was inactive.

Regarding `O=C(NCc1ncc(C(F)(F)F)cc1Cl)c1c(Cl)cccc1Cl`, the result was inactive.

With `Clc1ccc(Nc2nnc(Cc3ccncc3)c3ccccc23)cc1`, the result was inactive.

`O=C(O)CCC(F)(F)C(F)(F)C(F)(F)C(F)(F)C(F)(F)F`: the outcome was inactive.

Turning to `Oc1ccc(Cc2ccccc2O)cc1`, the result was inactive.

With `OCCN1CN(CCO)CN(CCO)C1`, the AC50 is 32.8 µM (active).

With `COc1cc(OC)nc(NC(=O)NS(=O)(=O)Nc2ccccc2C(=O)N(C)C)n1`, the result was inactive.

As for `CCCCCCCCCCCCOS(=O)(=O)O`, the outcome was inactive.

For `Cc1ccc(C(=O)c2ccccc2)cc1`, the AC50 was 26.3 µM (active).

As to `CN(C)CCOC(c1ccccc1)c1ccccc1`, the outcome was inactive.

Turning to `O=P(O)(O)CCC(F)(F)C(F)(F)C(F)(F)C(F)(F)C(F)(F)C(F)(F)F`, the outcome was inactive.

Consider `COC1=CC(=O)C[C@@H](C)[C@]12Oc1c(Cl)c(OC)cc(OC)c1C2=O`, for which the outcome was inactive.

Take `CCCCC(CC)C(=O)O` (stereo not given): the outcome was inactive.

As for `COc1cccc(O)c1`, the result was inactive.
